Measured values from PubChem BioAssay AID1159580 (chemical genetic matrix, 2015).
The whole screen tested about 5,500 compounds, of which about 2,000 (36%) were called active. About 18% were inconclusive and are not listed. No stated cut-off is given here; in the data, active means normalized growth mostly below about 0.91 (no sharp cut-off); inconclusive means no clear call, values can overlap the other calls; inactive means mostly above about 0.92. This is one part of the list.

Experiment: chemical genetic growth profiling, strain panel (AID 1159580);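 further: tested at 20 µM; growth read once vehicle control cultures reached saturation at 30 °C; 1 = growth at the plate median or of vehicle wells; lower values mean less growth of the strain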
Conditions: growth OD

Measured: normalized growth

NC(=O)c1cc[n+](CC2=C(C(=O)O)N3C(=O)C(NC(=O)C(c4ccccc4)S(=O)(=O)[O-])C3SC2)cc1 (stereo not given)
inactive: S. cerevisiae deletion strains, locus YJR066W, strain TOR1, hits give low values 1 | S. cerevisiae deletion strains, locus YKL009W, strain mrt4, hits give low values 0.991 | S. cerevisiae deletion strains, locus YKL068W, hits give low values 0.992 | S. cerevisiae deletion strains, locus YKL085W, strain MDH1 (second series), hits give low values 0.987 | S. cerevisiae deletion strains, locus YKL085W, strain MDH1, hits give low values 0.987 | S. cerevisiae deletion strains, locus YKL160W, strain elf1, hits give low values 0.967 | S. cerevisiae deletion strains, locus YKL190W, strain CNB1, hits give low values 0.996 | S. cerevisiae deletion strains, locus YKR001C, strain vps1, hits give low values 0.993 | S. cerevisiae deletion strains, locus YKR026C, strain gcn3, hits give low values 0.96 | S. cerevisiae deletion strains, locus YKR091W, strain srl3, hits give low values 1.01 | S. cerevisiae deletion strains, locus YLL001W, strain dnm1, hits give low values 0.961 | S. cerevisiae deletion strains, locus YLL026W, hits give low values 0.999 | S. cerevisiae deletion strains, locus YLL041C, strain sdh2, hits give low values 0.978 | S. cerevisiae deletion strains, locus YLR027C, strain aat2, hits give low values 0.982 | S. cerevisiae deletion strains, locus YLR039C, strain RIC1, hits give low values 0.986 | S. cerevisiae deletion strains, locus YLR058C, strain SHM2, hits give low values 0.987 | S. cerevisiae deletion strains, locus YLR102C, strain apc9, hits give low values 0.992 | S. cerevisiae deletion strains, locus YLR113W, strain HOG1, hits give low values 1.09 | S. cerevisiae deletion strains, locus YLR221C, strain rsa3, hits give low values 0.991 | S. cerevisiae deletion strains, locus YLR258W, strain gsy2, hits give low values 1.01 | S. cerevisiae deletion strains, locus YLR262C, strain YPT6 (second series), hits give low values 0.983 | S. cerevisiae deletion strains, locus YLR262C, strain YPT6, hits give low values 0.945 | S. cerevisiae deletion strains, locus YLR268W, strain sec22, hits give low values 0.981 | S. cerevisiae deletion strains, locus YLR320W, strain mms22, hits give low values 1.01 | S. cerevisiae deletion strains, locus YLR330W, strain CHS5, hits give low values 0.982 | S. cerevisiae deletion strains, locus YLR342W, strain FKS1 (second series), hits give low values 0.959 | S. cerevisiae deletion strains, locus YLR342W, strain FKS1, hits give low values 0.973 | S. cerevisiae deletion strains, locus YLR357W, strain rsc2, hits give low values 0.965 | S. cerevisiae deletion strains, locus YLR370C, strain arc18, hits give low values 1 | S. cerevisiae deletion strains, locus YLR371W, strain rom2, hits give low values 0.987 | S. cerevisiae deletion strains, locus YLR384C, strain iki3, hits give low values 0.984 | S. cerevisiae deletion strains, locus YLR418C, strain cdc73, hits give low values 0.972 | S. cerevisiae deletion strains, locus YML016C, strain PPZ1, hits give low values 0.982 | S. cerevisiae deletion strains, locus YML032C, strain rad52, hits give low values 0.989 | S. cerevisiae deletion strains, locus YML120C, strain ndi1, hits give low values 0.986 | S. cerevisiae deletion strains, locus YML124C, strain tub3, hits give low values 0.982 | S. cerevisiae deletion strains, locus YMR058W, strain fet3, hits give low values 0.998 | S. cerevisiae deletion strains, locus YMR078C, strain ctf18, hits give low values 0.989 | S. cerevisiae deletion strains, locus YMR125W, strain sto1, hits give low values 0.971 | S. cerevisiae deletion strains, locus YMR129W, hits give low values 1.01 | S. cerevisiae deletion strains, locus YMR205C, strain PFK2, hits give low values 1 | S. cerevisiae deletion strains, locus YMR223W, strain ubp8, hits give low values 0.974 | S. cerevisiae deletion strains, locus YMR231W, strain pep5, hits give low values 1 | S. cerevisiae deletion strains, locus YMR307W, strain GAS1, hits give low values 0.883 | S. cerevisiae deletion strains, locus YNL067W, strain RPL9B, hits give low values 1.02 | S. cerevisiae deletion strains, locus YNL071W, strain lat1, hits give low values 1.01 | S. cerevisiae deletion strains, locus YNL153C, strain GIM3, hits give low values 1.04 | S. cerevisiae deletion strains, locus YNL183C, strain NPR1, hits give low values 0.999 | S. cerevisiae deletion strains, locus YNL209W, strain ssb2, hits give low values 1.01 | S. cerevisiae deletion strains, locus YNL233W, strain BNI4, hits give low values 1.01 | S. cerevisiae deletion strains, locus YNL248C, strain rpa49, hits give low values 0.987 | S. cerevisiae deletion strains, locus YNL250W, strain rad50, hits give low values 0.975 | S. cerevisiae deletion strains, locus YNL271C, strain bni1, hits give low values 0.985 | S. cerevisiae deletion strains, locus YNL298W, strain CLA4, hits give low values 0.988 | S. cerevisiae deletion strains, locus YNL307C, strain MCK1, hits give low values 0.987 | S. cerevisiae deletion strains, locus YNL322C, strain KRE1 (second series), hits give low values 0.994 | S. cerevisiae deletion strains, locus YNL322C, strain KRE1, hits give low values 0.993 | S. cerevisiae deletion strains, locus YNR049C, strain mso1, hits give low values 0.986 | S. cerevisiae deletion strains, locus YNR052C, strain pop2, hits give low values 0.991 | S. cerevisiae deletion strains, locus YOL006C, strain TOP1, hits give low values 1.02 | S. cerevisiae deletion strains, locus YOL012C, strain htz1 1.88 | S. cerevisiae deletion strains, locus YOL147C, strain pex11, hits give low values 0.983 | S. cerevisiae deletion strains, locus YOR001W, strain rrp6, hits give low values 0.985 | S. cerevisiae deletion strains, locus YOR061W, strain CKA2, hits give low values 0.985 | S. cerevisiae deletion strains, locus YOR069W, strain VPS5, hits give low values 0.987 | S. cerevisiae deletion strains, locus YOR070C, strain gyp1, hits give low values 1.01 | S. cerevisiae deletion strains, locus YOR080W, strain dia2, hits give low values 0.982 | S. cerevisiae deletion strains, locus YOR083W, strain WHI5, hits give low values 0.985 | S. cerevisiae deletion strains, locus YOR106W, strain vam3, hits give low values 0.992 | S. cerevisiae deletion strains, locus YOR136W, strain idh2, hits give low values 0.998 | S. cerevisiae deletion strains, locus YOR144C, strain elg1, hits give low values 0.991 | S. cerevisiae deletion strains, locus YOR184W, strain ser1, hits give low values 0.98 | S. cerevisiae deletion strains, locus YOR231W, strain MKK1, hits give low values 1.09 | S. cerevisiae deletion strains, locus YOR265W, strain rbl2, hits give low values 1 | S. cerevisiae deletion strains, locus YOR270C, strain vph1, hits give low values 0.93 | S. cerevisiae deletion strains, locus YOR290C, strain snf2, hits give low values 0.998 | S. cerevisiae deletion strains, locus YOR316C, strain cot1, hits give low values 0.994 | S. cerevisiae deletion strains, locus YPL051W, strain arl3, hits give low values 0.987 | S. cerevisiae deletion strains, locus YPL055C, strain LGE1, hits give low values 1.06 | S. cerevisiae deletion strains, locus YPL078C, strain atp4, hits give low values 0.962 | S. cerevisiae deletion strains, locus YPL106C, strain sse1, hits give low values 1.02 | S. cerevisiae deletion strains, locus YPL240C, strain hsp82, hits give low values 0.987 | S. cerevisiae deletion strains, locus YPL241C, strain CIN2, hits give low values 0.991 | S. cerevisiae deletion strains, locus YPL256C, strain CLN2, hits give low values 1.07 | S. cerevisiae deletion strains, locus YPR119W, strain clb2, hits give low values 0.995 | S. cerevisiae deletion strains, locus YPR141C, strain kar3, hits give low values 0.98 | S. cerevisiae deletion strains, locus YPR163C, strain tif3, hits give low values 0.987 | S. cerevisiae deletion strains, locus YPR167C, strain met16, hits give low values 0.981 | S. cerevisiae deletion strains, strain wtn01, hits give low values 0.981 | S. cerevisiae strains, strain wild type, hits give low values 0.995
